# Measured values as given in the supplement of paper PMC8728848.
# The full list was thinned out, with the strongest signals kept by preference.
# Legend:
# Experiment in all cases: glycan array binding signal (z-score within array); higher = stronger binding
# Conditions in all cases: glycan notation: IUPAC condensed, linker removed
# [1] = target: Gal(b1-4)GlcNAc(b1-6)GalNAc
# In short: (§1)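 Glycan array data were curated from 3228 arrays in the Consortium for Functional Glycomics database and kept only where the protein sequence was available. Glycan names were converted to IUPAC-condensed notation, and columns mapping to the same glycan were averaged. The binding signal is a within-array Z-score, averaged across arrays of the same protein sequence at different concentrations or buffers and across linkers. Negative Z-scores can be read as non-binding.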
# Gal3S6S(b1-4)GlcNAc = target: Gal3S6S(b1-4)GlcNAc
# In short: as §1
# [2] = target: GalNAc(b1-3)Gal(a1-4)Gal(b1-4)GlcNAc
# In short: as §1
# GalNAc(b1-4)GlcNAc = target: GalNAc(b1-4)GlcNAc
# In short: as §1
# [3] = target: Glc(a1-6)Glc(a1-6)Glc(a1-6)Glc
# In short: as §1
# [4] = target: GlcNAc(a1-4)Gal(b1-4)GlcNAc
# In short: as §1
# [5] = target: GlcNAc(b1-2)[GlcNAc(b1-4)]Man(a1-3)[GlcNAc(b1-4)][GlcNAc(b1-2)[GlcNAc(b1-6)]Man(a1-6)]Man(b1-4)GlcNAc(b1-4)[Fuc(a1-6)]GlcNAc
# In short: as §1
# [6] = target: GlcNAc(b1-2)[GlcNAc(b1-6)]Man(a1-6)[GlcNAc(b1-2)Man(a1-3)]Man(b1-4)GlcNAc(b1-4)[Fuc(a1-6)]GlcNAc
# In short: as §1
# [7] = target: GlcNAc(b1-3)Gal(b1-4)GlcNAc(b1-2)Man(a1-3)[GlcNAc(b1-3)Gal(b1-4)GlcNAc(b1-2)Man(a1-6)]Man(b1-4)GlcNAc(b1-4)GlcNAc
# In short: as §1
# [8] = target: GlcNAc(b1-3)Gal(b1-4)GlcNAc(b1-3)Gal(b1-4)GlcNAc(b1-3)GalNAc
# In short: as §1
# [9] = target: GlcNAc(b1-6)Gal(b1-4)GlcNAc
# In short: as §1
# [10] = target: Man(a1-2)Man(a1-2)Man(a1-3)Man
# In short: as §1
# [11] = target: Man(a1-3)[Man(a1-6)]Man(b1-4)GlcNAc(b1-4)[Fuc(a1-6)]GlcNAc
# In short: as §1
# [12] = target: Neu5Ac(a2-3)Gal(b1-4)GlcNAc(b1-2)[Neu5Ac(a2-3)Gal(b1-4)GlcNAc(b1-6)]Man(a1-6)[Neu5Ac(a2-3)Gal(b1-4)GlcNAc(b1-2)Man(a1-3)][GlcNAc(b1-4)]Man(b1-4)GlcNAc(b1-4)GlcNAc
# In short: as §1
# [13] = target: Neu5Ac(a2-3)Gal(b1-4)GlcNAc(b1-3)Gal(b1-4)GlcNAc
# In short: as §1
# [14] = target: Neu5Ac(a2-3)Gal(b1-4)GlcNAc(b1-3)Gal(b1-4)GlcNAc(b1-3)[Neu5Ac(a2-3)Gal(b1-4)GlcNAc(b1-3)Gal(b1-4)GlcNAc(b1-6)]GalNAc
# In short: as §1
# [15] = target: Neu5Ac(a2-3)Gal(b1-4)[Fuc(a1-3)]GlcNAc(b1-3)GalNAc
# In short: as §1
# [16] = target: Neu5Ac(a2-3)Gal(b1-4)[Fuc(a1-3)]GlcNAc(b1-6)[Gal(b1-3)]GalNAc
# In short: as §1
# Neu5Ac(a2-3)GalNAc = target: Neu5Ac(a2-3)GalNAc
# In short: as §1
# [17] = target: Neu5Ac(a2-6)Gal(b1-4)GlcNAc(b1-2)Man(a1-3)[GlcNAc(b1-4)][Neu5Ac(a2-6)Gal(b1-4)GlcNAc(b1-2)Man(a1-6)]Man(b1-4)GlcNAc(b1-4)GlcNAc
# In short: as §1
# [18] = target: Neu5Ac(a2-6)Gal(b1-4)GlcNAc(b1-2)Man(a1-6)Man(b1-4)GlcNAc(b1-4)GlcNAc
# In short: as §1
# [19] = target: Neu5Ac(a2-6)Gal(b1-4)GlcNAc(b1-3)GalNAc
# In short: as §1
# [20] = target: Neu5Gc(a2-3)Gal(b1-4)GlcNAc(b1-3)Gal(b1-4)GlcNAc(b1-2)Man(a1-3)[Neu5Gc(a2-3)Gal(b1-4)GlcNAc(b1-3)Gal(b1-4)GlcNAc(b1-2)Man(a1-6)]Man(b1-4)GlcNAc(b1-4)GlcNAc
# In short: as §1
binder,measurement,setting,value
"SRA-1 (Homo sapiens), P21757 (protein) MEQWDHFHNQQEDTDSCSESVKFDARSMTALLPPNPKNSPSLQEKLKSFKAALIALYLLVFAVLIPLIGIVAAQLLKWETKNCSVSSTNANDITQSLTGKGNDSEEEMRFQEVFMEHMSNMEKRIQHILDMEANLMDTEHFQNFSMTTDQRFNDILLQLSTLFSSVQGHGNAIDEISKSLISLNTTLLDLQLNIENLNGKIQENTFKQQEEISKLEERVYNVSAEIMAMKEEQVHLEQEIKGEVKVLNNITNDLRLKDWEHSQTLRNITLIQGPPGPPGEKGDRGPTGESGPRGFPGPIGPPGLKGDRGAIGFPGSRGLPGYAGRPGNSGPKGQKGEKGSGNTLTPFTKVRLVGGSGPHEGRVEILHSGQWGTICDDRWEVRVGQVVCRSLGYPGVQAVHKAAHFGQGTGPIWLNEVFCFGRESSIEECKIRQWGTRACSHSEDAGVTCTL",glycan array binding signal (z-score),[1],0.967
same,glycan array binding signal (z-score),Gal3S6S(b1-4)GlcNAc,0.399
same,glycan array binding signal (z-score),[2],1.15
same,glycan array binding signal (z-score),GalNAc(b1-4)GlcNAc,1.24
same,glycan array binding signal (z-score),[3],0.295
same,glycan array binding signal (z-score),[4],-0.118
same,glycan array binding signal (z-score),[5],-0.311
same,glycan array binding signal (z-score),[6],0.625
same,glycan array binding signal (z-score),[7],-0.204
same,glycan array binding signal (z-score),[8],0.215
same,glycan array binding signal (z-score),[9],0.773
same,glycan array binding signal (z-score),[10],-0.235
same,glycan array binding signal (z-score),[11],-0.293
same,glycan array binding signal (z-score),[12],-0.583
same,glycan array binding signal (z-score),[13],0.027
same,glycan array binding signal (z-score),[14],0.253
same,glycan array binding signal (z-score),[15],1.05
same,glycan array binding signal (z-score),[16],1.18
same,glycan array binding signal (z-score),Neu5Ac(a2-3)GalNAc,-0.364
same,glycan array binding signal (z-score),[17],-0.341
same,glycan array binding signal (z-score),[18],0.243
same,glycan array binding signal (z-score),[19],-0.285
same,glycan array binding signal (z-score),[20],0.684
